Values without a mark were called inactive. Calls of active or inactive are those of the source.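 The calls were made as follows: active = z-score of at least 1.8 in each of two replicates, scored against plate mean and spread of sample wells; inactive = the rest.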
test: viability rescue of complex I mutant cybrids, primary screen, cell-based, galactose medium, ATP luminescence (AID 1645843); conditions: complex I mutant cybrid cells, 72 h, stronger effect = higher value;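 also: positive z means more ATP and so rescue of galactose-driven cybrid death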

SMILES	z-score
CCCc1ccc(C(=O)N2CCC2c2cccc(OC)c2)cc1 (configuration not stated)	2.41 (active)
CCC1(CC)CC1C(=O)N1CCC(n2cc(C(C)(C)O)nn2)CC1 (configuration not stated)	-0.515
Cc1cc2c(=O)n(Cc3nc4ccccc4[nH]3)cnc2s1	-0.615
OC1(c2ccccc2)CCN(Cc2ccc(F)cc2Cl)C1 (configuration not stated)	-0.93
CCCC[C@@H](N)C(=O)N1CCC(n2cc(CCCO)nn2)CC1	-0.47
CCCC[C@@H]1C[C@@H]1C(=O)N1CCC(n2cc(C3CCCCC3)nn2)CC1	1.86
Cn1nccc1NC(=O)Cn1ccc(-c2cnn(-c3ccccc3F)c2)n1	-0.815

Reference: PubChem BioAssay
